Measurements reported in PubChem BioAssay (NCI).
This is part of a sample that, as a whole, favours compounds with a hit. Of some 83,000 tested, about 20% had one in any assay.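 Cell lines were cultured in 96-well plates, exposed to a single compound concentration, and assessed for percent growth 48 hours later.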 Unmarked numbers belong to inactive results. The source made the active and inactive calls. How the source made its calls: active means growth percent below 10; inactive means the rest.

Each compound was assayed on SK-MEL-2 melanoma (assay: NCI-60 one-dose screen, 48 h (100 = growth as untreated, 0 = no growth, -100 = all killed)). Conditions: 10 µM unless noted.

| SMILES | growth |
| --- | --- |
| CCOC(=O)CCC(NC(=O)C(Cc1ccc(N(CCCl)CCCl)cc1)NC=O)C(=O)OCC (stereo not drawn) | -64.3% (active) |
| COC(=O)[C@@H](C)C[C@H](Cc1ccccc1)NC(=O)c1nc([C@@H](C[C@H](C(C)C)N(C)C(=O)[C@@H](NC(=O)[C@H]2CCCCN2C)C(C)C)OC(C)=O)sc1C(C)C | 20% |
| CCCC(C)C1(CC)C(=O)NC(=O)N(C)C1=O (stereo not drawn) | 85.4% |
| C=CCCCCCCCCC(=O)[O-].C=CCCCCCCCCC(=O)[O-].[Zn+2] | 111% |
| COc1ccc(C(O)(C(=O)O)c2ccc(OC)cc2)cc1 | 78.8% |
| Nc1c(F)cc(-c2nc3cc(F)ccc3[se]2)cc1F | 107% |
| CC(=O)O[C@@H]1CC[C@]2(C)[C@H]3CC[C@]4(C)C(=O)CC[C@H]4[C@@H]3C[C@@H]3SC(N)=N[C@@]32C1 | 49.8% |
| N#CC1(C#N)C(c2ccc(N(CCCl)CCCl)cc2)OC23CCCCC2C1(C#N)C(=N)O3 (stereo not drawn) | 122% |
| CCCCNC(c1ccc(Cl)cc1)C(O)c1ccc(Cl)cc1 (stereo not drawn) | 62.5% |
| CCOC(=O)[C@@H](C)C[C@H](Cc1ccccc1)NC(=O)c1csc([C@@H](C[C@H](C(C)C)N(C)C(=O)[C@H](CC)NC(=O)[C@H]2CCCCN2C)OC(C)=O)n1 | 26.8% |
| C[Se]C(=O)c1ccccc1OC(C)=O | 75.4% |
| ClC1=C(Cl)C(Cl)(C2(Cl)C(Cl)=C(Cl)C(Cl)=C2Cl)C(Cl)=C1Cl | 16.9% |
| CN[C@@]1(c2ccccc2Cl)CCCC[C@@H]1NCC1CCCO1 (stereo partly drawn) | 99.7% |
